GluA2 TARP mod: modulators of GluA2-stargazin AMPA receptor complexes, primary screen, cell-based, membrane potential dye; HEK293 GluA2+stargazin, membrane potential dye (FDSS), glutamate EC50; hits were called plate by plate, in both directions; calls only at 30 µM; hit rate 3.5% among 40,000; AID 1259245, 2017;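 active means any of four per-well response measures lying three or more SD from its plate-wide compound average, in either direction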
GIRK2 activator: activators of NPY4-receptor-primed GIRK2 channels, summary, cell-based, HEK293, thallium flux; G protein-activated inward rectifier potassium channel 2 (Homo sapiens), P48051; HEK293 GIRK2/NPY4 cells, thallium flux fluorescence; 34,000 tested, under 10 active; activation (% efficacy), % for hits at 37.5 µM;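 active means primary screen hit, no activity in plain HEK293 cells, and in GIRK2-only cells above 5% efficacy rising with concentration; inactive means the rest, including fluorescent compounds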;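 further: efficacy is normalized control-subtracted fluorescence 15 s after thallium addition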
* hit, by the source's call. Many of the other results were omitted from the sample, so hits are more common in it than they were.

For Cc1ccc(Cl)cc1N1CCN(C(=O)C2CC(=O)c3ccccc32)CC1 (stereo unspecified) the results were GluA2 TARP mod active and GIRK2 activator inactive.
Screening Cc1nn(C(C)(C)C)c(OC(=O)c2ccccc2Br)c1S(=O)(=O)c1ccccc1 returned GluA2 TARP mod active.
`O=C(CSc1nnnn1-c1ccccc1F)N1CCOCC1` gave GluA2 TARP mod inactive and GIRK2 activator inactive.
`COC(=O)c1ccccc1NC(=O)CCN1C(=O)c2ccccc2S1(=O)=O` gave GluA2 TARP mod inactive and GIRK2 activator inactive.
`CCOc1ccc2ccccc2c1C(=O)NCC(c1cccc(OC)c1)N1CCOCC1` (stereo unspecified) gave GluA2 TARP mod active and GIRK2 activator inactive.
Screening Cc1cc(C)c2c(n1)nn1c(NCCN(C)C)cc(C)nc21 returned GluA2 TARP mod active and GIRK2 activator inactive.
Screening COc1ccccc1CNC(=O)CSc1ccc(NC(=O)c2ccco2)nn1 returned GluA2 TARP mod inactive and GIRK2 activator inactive.
For O=C(O)C1CCN(S(=O)(=O)c2ccc3ccccc3c2)CC1 the results were GluA2 TARP mod inactive.
Cc1ccc(N2CCCS2(=O)=O)cc1NC(=O)NCc1ccc(F)cc1 was read as GluA2 TARP mod inactive and GIRK2 activator inactive.
CC(C)Cc1cnc2c(c1SCC(=O)NC1CCCC1)c(=O)n(C)c(=O)n2C was read as GluA2 TARP mod active.
Cc1c(C(=O)N2CCN(C(=O)c3ccco3)CC2)c(C(F)(F)F)nn1C was read as GluA2 TARP mod inactive and GIRK2 activator inactive.
`O=C(N(CCc1ccccc1)Cc1ccccn1)C12CC3CC(CC(C3)C1)C2` gave GluA2 TARP mod active and GIRK2 activator inactive.
`O=C(Cc1ccc([N+](=O)[O-])cc1)NNC(=O)c1cccn(Cc2ccc(F)cc2)c1=O` gave GluA2 TARP mod inactive and GIRK2 activator inactive.
COc1ccc(CCNC(=O)CC2CCCCN2S(=O)(=O)c2ccc(F)cc2)cc1 (stereo unspecified) was read as GluA2 TARP mod active.
Screening COC(=O)c1sccc1S(=O)(=O)Nc1cc(C)c(Cl)cc1OC returned GluA2 TARP mod inactive.
`O=C(NCC1(O)CCc2ccccc21)Nc1ccc(Cl)c(Cl)c1` (stereo unspecified) gave GluA2 TARP mod active and GIRK2 activator inactive.
`COc1ccc2nc(N(CCN3CCOCC3)C(=O)/C=C/c3cccc([N+](=O)[O-])c3)sc2c1` gave GluA2 TARP mod active and GIRK2 activator inactive.
`CN(C1CCCC1)S(=O)(=O)c1ccc(C(=O)Nc2nnc(-c3ccccc3Cl)o2)cc1` gave GluA2 TARP mod inactive.
Screening COc1ccc(CNC(=O)CSc2nc(-c3ccccc3)[nH]c2S(=O)(=O)c2ccccc2)cc1 returned GluA2 TARP mod inactive and GIRK2 activator inactive.
Screening Cc1cnc2c(c1SCCO)c(=O)n(C)c(=O)n2C returned GluA2 TARP mod inactive and GIRK2 activator inactive.
For O=C1CN(C(=O)C2CCCO2)c2ccccc2N1 (stereo unspecified) the results were GluA2 TARP mod inactive and GIRK2 activator inactive.
COc1ccc(OC)c(S(=O)(=O)Nc2ccc3c(c2)CCCN3S(=O)(=O)c2ccccc2)c1 was read as GluA2 TARP mod inactive.
Screening COC(=O)c1ccc2c(=O)n(CCC(=O)NCCCN3CCOCC3)c(=S)[nH]c2c1 returned GluA2 TARP mod active and GIRK2 activator inactive.
Screening CCS(=O)(=O)c1cccc(C(=O)N(CCN2CCOCC2)c2nc3c(Cl)cccc3s2)c1 returned GluA2 TARP mod inactive and GIRK2 activator inactive.
O=C(c1nn(-c2ccc(F)cc2)cc1OCc1ccccc1)N1CCCC1 was read as GluA2 TARP mod inactive and GIRK2 activator inactive.
Screening O=C(Nc1ccc(-n2cnnn2)cc1)C1COCC(=O)N1Cc1ccccc1 (stereo unspecified) returned GluA2 TARP mod inactive and GIRK2 activator inactive.
`O=C(NCCN1CCOCC1)C(=O)Nc1ccc(F)c([N+](=O)[O-])c1` gave GluA2 TARP mod inactive and GIRK2 activator inactive.
`O=C(CS(=O)(=O)Cc1ccccc1)Nc1nc(-c2cc([N+](=O)[O-])cs2)cs1` gave GluA2 TARP mod inactive and GIRK2 activator inactive.
Screening O=C(C1CC1)N1CCc2ccc(NS(=O)(=O)c3ccc(Cl)s3)cc21 returned GluA2 TARP mod active and GIRK2 activator inactive.
COc1ccc(OC)c(S(=O)(=O)Nc2ccc(OC)c(N3CCCC3=O)c2)c1 was read as GluA2 TARP mod inactive and GIRK2 activator inactive.
Screening CS(=O)(=O)N1CCCCC1C(=O)N(Cc1ccccc1)Cc1ccccc1 (stereo unspecified) returned GluA2 TARP mod active and GIRK2 activator inactive.

Source: PubChem (several laboratories)
